In publication PMC4336329 (PLoS ONE, 2015):
Hit rate of the full screen: of about 310,000 compounds, about 14,000 (4.5%) showed an effect of 50% or more. The effect is printed as a negative number. The list comes from a sample in which strong results are over-represented; it also holds similar structures and randomly drawn compounds.

Biological target: human ether-à-go-go-related gene (hERG) potassium channel (human, UniProt Q12809)
Assay: primary screen, population patch clamp on CHO cells stably expressing hERG; higher = less effect of the substance
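Also: peak tail current of the secondary pulse compared with the same well before compound.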

human ether-à-go-go-related gene (hERG) potassium channel, sequence (Q12809 whole entry, looked up): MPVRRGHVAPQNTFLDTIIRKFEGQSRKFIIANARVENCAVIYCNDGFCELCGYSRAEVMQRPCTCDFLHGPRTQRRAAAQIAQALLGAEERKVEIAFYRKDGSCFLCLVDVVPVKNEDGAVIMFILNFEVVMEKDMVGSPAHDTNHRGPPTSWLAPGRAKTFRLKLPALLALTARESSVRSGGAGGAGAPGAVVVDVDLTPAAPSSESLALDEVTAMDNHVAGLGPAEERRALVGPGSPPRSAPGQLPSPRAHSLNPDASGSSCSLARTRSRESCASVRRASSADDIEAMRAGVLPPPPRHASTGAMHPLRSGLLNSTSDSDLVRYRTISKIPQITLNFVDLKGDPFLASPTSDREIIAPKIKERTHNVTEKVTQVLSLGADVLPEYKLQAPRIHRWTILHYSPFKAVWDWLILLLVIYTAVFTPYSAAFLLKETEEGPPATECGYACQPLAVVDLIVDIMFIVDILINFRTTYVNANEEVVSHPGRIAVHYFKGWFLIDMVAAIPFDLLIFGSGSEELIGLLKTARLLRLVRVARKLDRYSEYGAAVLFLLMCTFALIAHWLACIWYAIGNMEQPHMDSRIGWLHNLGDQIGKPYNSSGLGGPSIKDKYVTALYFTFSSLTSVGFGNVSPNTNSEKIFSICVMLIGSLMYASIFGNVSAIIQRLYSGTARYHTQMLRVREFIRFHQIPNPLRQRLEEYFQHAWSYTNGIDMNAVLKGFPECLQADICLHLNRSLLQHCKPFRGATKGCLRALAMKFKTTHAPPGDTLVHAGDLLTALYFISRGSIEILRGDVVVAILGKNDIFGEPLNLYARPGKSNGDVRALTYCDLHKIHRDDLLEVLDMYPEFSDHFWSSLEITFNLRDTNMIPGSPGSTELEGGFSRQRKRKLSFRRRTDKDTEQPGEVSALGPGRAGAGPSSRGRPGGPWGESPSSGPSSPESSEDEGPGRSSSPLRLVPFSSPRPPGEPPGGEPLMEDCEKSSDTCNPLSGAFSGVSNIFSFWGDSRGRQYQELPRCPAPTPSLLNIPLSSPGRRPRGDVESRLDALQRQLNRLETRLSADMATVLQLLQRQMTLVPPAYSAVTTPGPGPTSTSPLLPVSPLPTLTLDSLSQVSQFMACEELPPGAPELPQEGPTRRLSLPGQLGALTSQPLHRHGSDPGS

Compound	hERG current change (%, negative = inhibition) at 10uM [%]
O=C(c1cccs1)N1CCN(c2ccccc2)CC1	-0.00412
COc1cc(C)ccc1OCCOCCOc1cccc2ccc(C)nc12.O=C(O)C(=O)O	-29.3
O=S(=O)(NC1CCCCCC1)c1cccc2cccnc12	5.29
CC(=O)c1ccc(-c2ccc(C(=O)NC3CC(C)(C)NC(C)(C)C3)o2)cc1	-122
COc1ccc(N2C(=O)CC(N3CCN(c4ccccc4OC)CC3)C2=O)cc1 (centres unmarked)	6.7
Fc1ccccc1N1CCN(c2nc(-c3cccs3)nc3ccccc23)CC1	8.57
Cc1ccc(CN(C)C(=O)C2CCC(=O)N(C3CCCCCC3)C2)cc1 (centres unmarked)	7.71
CN1CCN(C(=O)c2cc3c(s2)-c2ccccc2S(=O)(=O)C3)CC1	4.14
Cl.O.O=C(c1ccc(F)cc1)C1CCN(CCn2c(=S)[nH]c3ccccc3c2=O)CC1	-68.9
COC(=O)C1C2C=CC3(CN(c4ccc(Cl)c(F)c4)C(=O)C13)O2 (centres unmarked)	4.99
COCCn1c(SCC(=O)Nc2cccnc2Cl)nc2cc(Cl)ccc2c1=O	-29.6
Cc1cc(C)c(S(=O)(=O)/N=C2/C=C(Sc3ncn[nH]3)C(=O)c3ccccc32)cc1C	18.2
Cc1ccc(C(=O)N2CCCC(C(=O)Nc3cccc(-c4ccc(F)cc4)c3)C2)cn1 (centres unmarked)	-29.1
Cc1ccc(-n2c(O)c(C=NCCCn3ccnc3)c(=O)[nH]c2=O)cc1	19.6
O=C(Nc1ccnn1C1CCN(Cc2ccccn2)CC1)c1cccc(F)c1	-7.3
CC(=O)COc1ccc2c(-c3cccc([N+](=O)[O-])c3)cc(=O)oc2c1	-25.9
O=C(COC(=O)CNC(=O)c1sc2ccccc2c1Cl)Nc1cc(Cl)cc(Cl)c1	-54.7
CC1(C)C(=O)N(c2ccccc2)C(=O)c2ccccc21	9.68
COCCn1nnnc1C(C(C)C)N(Cc1cccnc1)Cc1cc2cc(OC)ccc2[nH]c1=O (centres unmarked)	-29.3

Compound	hERG current change (%, negative = inhibition) at 10uM [%]
CN1C2CCC1CC(OC(=O)c1cc(Cl)cc(Cl)c1)C2.Cl (centres unmarked)	-57.4
Cc1sc2ncnc(NCC(c3ccccc3)N(C)C)c2c1C (centres unmarked)	-40.1
COc1ccc(C)cc1NC(=O)CCN1CCCC1	2.36
Cn1nnnc1SCC(=O)Nc1ccccc1C(=O)NC1CC1	7.04
CC(=O)Nc1ccc(S(=O)(=O)N2CCC(c3nnc(-c4ccc(C)cc4)o3)CC2)cc1	-51.1
CCN(CC)c1ncnc2c1ncn2Cc1c(Cl)cccc1Cl	2.93
O=C(CN1CCN(S(=O)(=O)c2ccc(F)c(Cl)c2)CC1)N1CCc2ccccc21	-34.7
COc1cc(C#N)ccc1OCC(=O)NCCC1=CCCCC1	-13.2
CC1CCC(C(C)C)C(OCC(O)CN2CCCC(C)C2)C1.Cl (centres unmarked)	-31.6
O=C1CC(N2CCC(c3nc4ccccc4o3)CC2)C(=O)N1c1ccc(Cl)c(C(F)(F)F)c1 (centres unmarked)	6.87
CC(C)(C)c1ccc(OCC(O)CN2CCCC2)cc1.Cl (centres unmarked)	-35.7
Cc1c(N)cccc1-n1cccc1	16.2
CCN(Cc1cccs1)C(=O)c1cccc(S(=O)(=O)N2CCN(C)CC2)c1	-14.1
CSc1ccc(CNC(=O)C(C)n2nc(C)c3c(C)n(-c4ccccc4)nc3c2=O)cc1 (centres unmarked)	-38.2
COC(=O)Cc1c(C)c2ccc(OC3CCCCC3=O)c(C)c2oc1=O (centres unmarked)	3.77
CSCC(C)N1CCC(n2nccc2NC(=O)c2ccccc2C)CC1 (centres unmarked)	-16.6
CNC(=O)c1ccc(N(Cc2ccccc2C)S(C)(=O)=O)cc1	-6
CN(C)CCOC(=O)c1ccc2c(c1)S(=O)(=O)c1ccccc1C2=O.Cl	-6.3
Cc1ccc(NC(=O)CCC(=O)N2CCOCC2)nc1	13

Compound	hERG current change (%, negative = inhibition) at 10uM [%]
O=C(O)C(Cc1ccccc1)N1C(=O)/C(=C/c2ccccc2)SC1=S (centres unmarked)	-0.221
COc1cc2c(=O)n(CC3CCCO3)c(=O)n(CC(=O)Nc3ccccc3)c2cc1OC (centres unmarked)	-2.85
COc1cccc(C(=O)C2CCCN(Cc3cccc(-n4cccn4)c3)C2)c1 (centres unmarked)	-64.5
Cc1ccc(OCC(O)CN2CCOCC2)cc1C.Cl (centres unmarked)	17.7
Cc1c([C@@H]2C[C@H]3CN(Cc4cccc(Cl)c4)C(=O)[C@]34CCCN24)cnn1C	-45.5
COc1ccc(C(=O)N2CCN(C3CCCCC3)CC2)c(OC)c1	-73.6
Cc1ccc(-n2c(SCC(=O)N3CCCC3)nc3c(c2=O)SCC3)cc1	5.3
CCCCN(C)Cc1c(C)[nH]c2ccc(Cl)cc2c1=O	-55.3
CCCn1c(-c2cc(OC)c(OC)c(OC)c2)nc2nc3ccccc3nc21	-37.5
CCN1CCN(CCCN(Cc2ccco2)C(=S)Nc2cc(Cl)ccc2C)CC1	-61.9
Cc1ccc(C(=O)C2CN(C)CC2C(=O)c2ccc(C)cc2)cc1 (centres unmarked)	-57
COc1ccc(N(CC(=O)NCc2cccnc2)S(=O)(=O)c2ccc(C)c([N+](=O)[O-])c2)cc1	-36.6
COc1ccc(Cn2c(=O)[nH]c3cc(C(=O)Nc4ccccc4C)ccc32)cc1	2.66
Cc1nn(Cc2ccc([N+](=O)[O-])cc2)c(=O)n1N(C)c1ncc(C(F)(F)F)cc1Cl	-3.46
O=c1[nH]c(=O)n(Cc2ccc(Oc3ccccc3)cc2)cc1Br	-1.61
CCOc1cc2c(cc1OCC)-n1cccc1C(c1ccccc1OC)NC2.Cl (centres unmarked)	-7.52
CC(C)(O)CCc1c(-c2ccc(O)cc2O)oc2c3c(cc(O)c2c1=O)OC(C)(C)C=C3	13.7
COc1ccc(OC)c(S(=O)(=O)Nc2c(NC3CCCCC3)c3ccccc3oc2=O)c1	-54.1
